High-throughput results as filed in PubChem BioAssay.
Platelet DG rel: platelet dense granule release activity; human platelet-rich plasma, SFLLRN dense granule ATP release, luminescence; inhibition, %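 (compounds screened at 7.5 µM in platelet-rich plasma)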; hit rate 0.22% among 300,000; AID 1663;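 active means mean replicate score, as percent of positive control, at or above 50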
SENP8 block-1: blocks human SENP8 cleavage of Nedd8 substrate; Q96LD8; AID 602440; inhibition, % at 20 µM; hit rate 0.64% among 360,000; recombinant SENP8, Nedd8 substrate fluorescence; in the data active means inhibition mostly above about 40%, no sharp cut-off; inactive means mostly below about 27%
SENP8 block-2: inhibitors of human SENP8 protease; Q96LD8; purified SENP8, Z-RLRGG-aminoluciferin cleavage, luminescence; inhibition, % at 10 µM; hit rate 1.2% among 330,000; AID 2540; in the data active means inhibition above about 50%
SENP7 inh: SENP7 protease inhibition | Q9BQF6 | recombinant SENP7, Z-RLRGG-aminoluciferin luminescence, 40 min | hit rate 1.5% among 330,000 | inhibition, % at 5 µM;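 active means inhibition above about 50% at the single test dose, limit read from the data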;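 further: plate controls were DMSO with enzyme for no effect and no enzyme buffer wells for full effect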
SENP6 inh: SENP6 protease inhibition; Recombinant SENP6 catalytic domain, aminoluciferin luminescence; inhibition, % at 10 µM; AID 2599; hit rate 1.8% among 330,000; Q9GZR1;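 active means inhibition above about 50% at the single tested dose, limit read from the data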;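 further: plate controls were DMSO wells with enzyme for no effect and DMSO wells lacking enzyme for full effect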
Target sequence (Q9GZR1 628-1112 limits assumed): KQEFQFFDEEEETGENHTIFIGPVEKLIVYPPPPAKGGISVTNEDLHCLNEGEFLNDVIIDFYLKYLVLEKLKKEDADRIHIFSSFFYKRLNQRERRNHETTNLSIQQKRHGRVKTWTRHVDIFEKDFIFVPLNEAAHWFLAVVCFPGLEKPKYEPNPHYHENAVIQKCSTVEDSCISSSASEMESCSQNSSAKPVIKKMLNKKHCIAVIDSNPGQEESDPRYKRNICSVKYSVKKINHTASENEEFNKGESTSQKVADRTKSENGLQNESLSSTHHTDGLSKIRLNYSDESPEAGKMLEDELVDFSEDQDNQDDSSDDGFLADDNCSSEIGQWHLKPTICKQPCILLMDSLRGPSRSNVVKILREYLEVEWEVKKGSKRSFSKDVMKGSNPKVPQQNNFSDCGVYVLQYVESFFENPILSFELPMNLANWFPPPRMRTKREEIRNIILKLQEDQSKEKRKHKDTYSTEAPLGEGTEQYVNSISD
SENP8 conf: confirmation of human SENP8 protease inhibitors. shares compounds with SENP8 block-1. purified SENP8, Nedd8-AMC/pro-Nedd8 cleavage fluorescence, 30 min. inhibition, % at 25 µM. hit rate 15% among 1,400. AID 624319; in the data active means inhibition mostly above about 39%, no sharp cut-off; inactive means mostly below about 34%
An asterisk follows results filed as active; nt = not tested or not shown. Sampled rows, rich in hits. Any-hit rate of the full collection: about 2.4%.

SMILES	Platelet DG rel	SENP8 block-1	SENP8 block-2	SENP7 inh	SENP6 inh	SENP8 conf
O=C(/C=C/[C@H]1O[C@@H](n2cnc3c(NC(=O)c4ccccc4)ncnc32)[C@H](O)[C@@H]1O)NCCc1ccc(F)cc1	nt	23	nt	nt	nt	nt
COc1ccc(N(CC(=O)NCCSCc2ccccc2C)S(=O)(=O)c2ccccc2)cc1	-4	6	5	0	-3	nt
C/C(=N\NC(=O)c1ccccn1)c1ccc(Cl)cc1	0	55*	41	26	42	6
O=[N+]([O-])c1ccc(Nc2ccccc2)c2nonc12	-2	49*	-9	1	-3	17
Cc1ccccc1OCCC(=O)OCC(=O)Nc1c(F)cccc1F	-4	5	-12	-3	-7	nt
COc1cc(/C=C2\SC(=O)N(Cc3ccc(F)cc3)C2=O)cc([N+](=O)[O-])c1O	6	40*	7	-4	7	21
Cc1ccc(S(=O)(=O)N2CCCCC2)cc1NC(=O)C1COc2ccccc2O1 (configuration not stated)	nt	12	nt	nt	nt	nt
Cc1ccc(NC(=O)C(=O)c2c(-c3ccccc3)cc3ccccn23)cc1S(=O)(=O)N1CCOCC1	-1	52*	14	2	31	28
C/C(=N\NC(=O)c1[nH]c2c([N+](=O)[O-])cc(C)cc2c1-c1ccccc1)c1cccnc1	2	60*	3	4	-8	13
Cc1cc(NC(=O)CCN2C(=O)/C(=C/c3ccccc3F)SC2=S)no1	3	nt	-3	8	-5	nt
COCCn1c(=O)[nH]c2cc(C(=O)Nc3cccc(C(C)=O)c3)ccc2c1=O	-7	-3	5	-6	-24	nt
O=[N+]([O-])c1ccc(N/N=C2\CC3CC=CC23)c([N+](=O)[O-])c1 (configuration not stated)	0	40*	-2	4	-11	19
O=[N+]([O-])c1ccc(NN=C2CC3CCC2C3)c([N+](=O)[O-])c1 (configuration not stated)	nt	41*	nt	nt	nt	-1
COC(=O)CN1C(=O)S/C(=C/c2ccc(N3CCCCC3)o2)C1=O	0	42*	-14	-7	-4	27
O=C(N/N=C/c1ccc([N+](=O)[O-])o1)c1ccccc1-n1cccc1	1	42*	3	2	2	21
Nc1ccc2oc(-c3ccccn3)nc2c1	2	-69	-5	2	-6	nt
COc1ccc(NCc2nnc(SCC(=O)Nc3ccccc3)n2C)cc1	-1	43*	-7	2	3	17
Cc1cc(NS(=O)(=O)c2ccc3c(c2)OCCO3)no1	-4	42*	-3	1	-10	23
CC(=O)N1CC=C2C(C#N)=C(N)C(C#N)(C#N)[C@H](c3ccoc3)[C@H]2C1	1	-164	-11	-1	11	nt
O=c1c(-c2ccc(O)cc2O)coc2cc(O)cc(O)c12	4	55*	4	-3	8	22
CC1(C(=O)Nc2ccc3c(c2)OCO3)CCN1C(=O)CCC1CCCC1 (configuration not stated)	nt	5	nt	nt	nt	nt
CC(C)(C)C(=O)N1CCN(c2ccc(NC(=O)c3ccc([N+](=O)[O-])o3)cc2)CC1	-12	48*	6	12	12	27
COc1ccc(Cl)c(OC)c1C(=O)NC(=O)Nc1c(F)cc(F)cc1F	2	18	-3	-1	-7	nt
Cc1ccc(C(=O)OCC(=O)NCCNC(=O)COC(=O)c2ccc(C)s2)s1	2	2	-8	-9	2	nt
CCOc1cc2c(C#N)c(N3CCCC3)nc(N)c2c(N)n1	4	-270	3	26	33	nt
SMILES	Platelet DG rel	SENP8 block-1	SENP8 block-2	SENP7 inh	SENP6 inh	SENP8 conf
Cc1ccsc1C(=O)OCC(=O)NCCNC(=O)COC(=O)c1sccc1C	nt	1	3	5	-1	nt
O=C(NCCO)Nc1ccc2nsnc2c1	0	-388	5	5	8	nt
Cc1c(C(=O)N(C)C)sc(NC(=O)c2cc([N+](=O)[O-])cc([N+](=O)[O-])c2)c1C#N	-1	44*	-3	8	-2	28
O=C(O)c1cccc(Oc2ccc(C(=O)O)c([N+](=O)[O-])c2)c1	nt	12	nt	nt	nt	nt
COc1ccc(-n2c(C)cc(/C=C3\C(=O)NN(c4ccccc4)C3=O)c2C)cc1	-7	19	28	14	38	nt
COC(=O)Cc1c(C)[nH]n(-c2cc(Cl)cc(Cl)c2)c1=O	4	59*	0	13	17	12
CCc1nnc(NC(=O)C2=CCN(S(=O)(=O)c3ccc(F)cc3)CC2)s1	24	4	-4	-4	-7	nt
CC(NC(=O)[C@H](NC(=O)[C@@H]1Cc2ccccc2CN1)c1ccccc1)c1ccccc1 (some centres not stated)	-3	41*	4	2	-5	9
O=C(Nc1ccc(N2CCCC2)cc1)c1ccccc1[N+](=O)[O-]	1	35*	5	2	7	21
O=[N+]([O-])c1c(NCCCO)cc(SCc2ccco2)c2nonc12	15	42*	11	14	45	29
O=C(NC1CCCCC1)C(c1ccco1)N(CCc1ccccc1)C(=O)C(F)(F)F (configuration not stated)	0	45*	2	0	-11	20
CC(C)OCCCNC(=O)c1cc(S(=O)(=O)N2CCc3ccccc32)cn1C	10	18	9	8	4	nt
O=[N+]([O-])c1nn(-c2ccc(Cl)cc2)n(O)c1=NCc1ccncc1	-4	47*	-4	8	-20	32
CNc1cc([N+](=O)[O-])ccc1N/C=C/C(=O)c1cccs1	-2	42*	-10	-11	9	19
Fc1cccc(Cc2c(-c3cccc(Cl)c3)nc3ccc(Cl)cn23)c1	nt	-200	nt	nt	nt	nt
COC(=O)c1ccc(CNS(=O)(=O)c2ccc3ccccc3c2)cc1	14	5	1	1	-8	nt
Cc1ccc(OCC(=O)NCCN2CCOCC2)cc1C	3	43*	8	6	3	8
Cc1cc(C)c2sc(NC(=O)c3ccc([N+](=O)[O-])o3)nc2c1	1	-18	2	7	23	nt
O=c1cc(-c2ccc(Br)cc2)[nH][nH]1	-1	24	-8	4	3	nt
COc1ccc(Br)cc1C1CC(=O)N2CN(C)CSC2=C1C#N (configuration not stated)	-1	65*	1	16	-2	1
COc1ccc(Cc2nnc(SCC(=O)N3CCc4ccccc4C3)o2)cc1	14	39*	0	-10	-12	76*
